Assay results published in PMC5540273 (PLoS ONE, 2017).

How the values were obtained:
Conditions in all cases: concentration: 1 μM, replicates: in singlicate; n = 1
CTK = tested on: T1, CTK
T1 construct: gene MATK

DAPK1 = tested on: DAPK1
DAPK2 = tested on: DAPK2
DAPK3 = tested on: DAPK3
DCAMKL1 = tested on: T2, DCAMKL1
T2 construct: gene DCLK1

DCAMKL2 = tested on: T3, DCAMKL2
T3 construct: gene DCLK2

DCAMKL3 = tested on: T4, DCAMKL3
T4 construct: gene DCLK3

DDR1 = tested on: DDR1
DDR2 = tested on: DDR2
DLK = tested on: T5, DLK
T5 construct: gene MAP3K12
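Also: KINOMEscan kinase panel screen.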

Row | Compound | %Inh (CTK) | %Inh (DAPK1) | %Inh (DAPK2) | %Inh (DAPK3) | %Inh (DCAMKL1) | %Inh (DCAMKL2) | %Inh (DCAMKL3) | %Inh (DDR1) | %Inh (DDR2) | %Inh (DLK)
1 | COc1ccc(CSc2nnc(-c3ccc4ncsc4c3)o2)cc1C(F)(F)F | 5% | 10% | 4% | 0% | 9% | 0% | 0% | 14% | 12% | 0%
2 | COc1cc2ncnc(Nc3cccc(Br)c3)c2cc1OC.Cl [GI230329] | 0% | 0% | 0% | 9% | 25% | 0% | 10% | 63% | 43% | 39%
3 | CCn1c(-c2ccccc2)nc2cnccc21 [SB-733416] | 6% | 0% | 0% | 18% | 15% | 1% | 33% | 16% | 13% | 16%
4 | COC(=O)c1cccc(NC(=O)NC2CCN(c3ccnc(Nc4ccc(F)cc4)n3)C2)c1 (stereo not drawn) [GSK1379725] | 0% | 0% | 0% | 0% | 0% | 0% | 12% | 0% | 0% | 0%
5 | CSc1ccc(-c2nc3n(c2-c2ccncc2)CCC3)cc1 [SKF-105561] | 21% | 29% | 0% | 0% | 3% | 0% | 21% | 75% | 60% | 0%
6 | COc1ccc(CSc2nnc(-c3ccc4c(c3)CCO4)o2)cc1 | 0% | 0% | 18% | 0% | 0% | 0% | 0% | 0% | 15% | 0%
7 | Cc1ccc(NC(=O)Nc2ccccc2F)cc1-c1ccc(C(=O)Nc2ccncc2)cc1 [GSK1398477] | 0% | 0% | 17% | 0% | 0% | 40% | 26% | 97% | 55% | 0%
8 | Fc1ccc(-c2nn3cccc(F)c3c2-c2ccncc2)cc1 [GW475620] | 0% | 0% | 0% | 5% | 0% | 0% | 10% | 47% | 39% | 15%
9 | O=C(Nc1n[nH]c2cc(-c3ccsc3)ccc12)C1CC1 [SB-732932] | 32% | 4% | 41% | 40% | 0% | 0% | 74% | 0% | 0% | 0%
10 | FC(F)(F)c1ccccc1-c1cc(-c2c[nH]nc2-c2ccccn2)ccn1 [GW679396] | 0% | 0% | 9% | 23% | 6% | 0% | 2% | 68% | 2% | 32%
11 | Fc1ccc(-c2nc[nH]c2-c2ccncc2)cc1 [SB-217360] | 31% | 0% | 0% | 8% | 29% | 0% | 0% | 9% | 34% | 0%
12 | Cc1cccc2c(-c3ccncn3)c(-c3ccc(F)cc3)nn12 [GW515532] | 0% | 6% | 0% | 0% | 0% | 0% | 1% | 43% | 16% | 25%
13 | CC(=O)c1c(C)c2cnc(Nc3ccn(C)n3)nc2n(C2CCCC2)c1=O | 0% | 0% | 0% | 3% | 0% | 100% | 0% | 0% | 0% | 64%
14 | CN1c2ccc(-c3ccc(C(N)=O)cc3)cc2-c2[nH]ncc2S1(=O)=O | 0% | 54% | 18% | 26% | 7% | 0% | 0% | 0% | 28% | 0%
15 | O=C(Nc1n[nH]c2nc(-c3ccco3)c(Br)cc12)C1CCN(Cc2ccccc2)C1.O=C(O)[C@H](O)[C@@H](O)C(=O)O (stereo not drawn) [SB-742034] | 71% | 0% | 28% | 17% | 14% | 7% | 20% | 0% | 0% | 0%
16 | CS(=O)(=O)CCNCc1nc(-c2ccc3ncnc(Nc4ccc5c(cnn5Cc5ccccc5)c4)c3c2)cs1.Cl.Cl [GW569716] | 0% | 0% | 0% | 0% | 9% | 0% | 4% | 0% | 24% | 53%
17 | CC[C@@H]1CO[C@H](C(=O)Nc2ccccc2)CN1c1cc(-c2ccc3c(N)n[nH]c3c2)nc(NC)n1 [GSK2376236] | 0% | 17% | 37% | 47% | 2% | 0% | 90% | 0% | 11% | 0%

Row | Compound | %Inh (CTK) | %Inh (DAPK1) | %Inh (DAPK2) | %Inh (DAPK3) | %Inh (DCAMKL1) | %Inh (DCAMKL2) | %Inh (DCAMKL3) | %Inh (DDR1) | %Inh (DDR2) | %Inh (DLK)
18 | Cc1ccc(NC(=O)c2ccc(Cl)cc2)cc1-c1ccc(C(=O)Nc2ccncc2)cc1 [GSK1398467] | 0% | 12% | 0% | 34% | 3% | 0% | 0% | 89% | 36% | 0%
19 | CNc1nc(-c2ccc3c(N)n[nH]c3c2)cc(N2C[C@@H](C(=O)NC3CCCCC3)OC[C@H]2C)n1 [GSK2375584] | 0% | 26% | 34% | 40% | 24% | 0% | 31% | 15% | 36% | 37%
20 | CNCc1ccc2nc(NC(=O)c3ccc(C(C)(C)C)cc3)cn2c1 | 45% | 0% | 0% | 1% | 15% | 4% | 24% | 9% | 24% | 27%
21 | Cc1ccc(NC(=O)Nc2ccccc2)cc1-c1ccc(C(=O)Nc2ccncc2)cc1 [GSK1398471] | 0% | 3% | 3% | 9% | 10% | 0% | 24% | 95% | 38% | 9%
22 | NS(=O)(=O)c1cccc(N/C=C2\C(=O)Nc3ccc(S(=O)(=O)Cc4c(Cl)cccc4Cl)cc32)c1 [GSK398099] | 0% | 100% | 1% | 21% | 38% | 10% | 0% | 0% | 0% | 52%
23 | CCn1c(-c2c(N)noc2C)nc2cnccc21 [SB-737856] | 14% | 0% | 0% | 0% | 5% | 30% | 0% | 0% | 0% | 41%
24 | COc1ccc(Nc2nccc(N3CCC(NC(=O)C(C)c4ccc(Cl)cc4)CC3)n2)cc1 (stereo not drawn) [GSK1379812] | 0% | 3% | 20% | 10% | 6% | 0% | 0% | 0% | 4% | 0%
25 | CC(C)c1cc(-c2ccc3c(N)n[nH]c3c2)nc(N)n1 [GSK2250882] | 0% | 9% | 6% | 25% | 2% | 0% | 0% | 0% | 4% | 21%
26 | CCc1ccc(-c2ccc3c(c2)-c2n[nH]cc2S(=O)(=O)N3C)cc1 | 0% | 24% | 7% | 0% | 34% | 0% | 13% | 0% | 9% | 0%
27 | CC(=O)c1cccc(NC(=O)NC2CCN(c3ccnc(Nc4ccc(F)cc4)n3)C2)c1 (stereo not drawn) [GSK1379710] | 0% | 15% | 2% | 26% | 6% | 11% | 14% | 20% | 7% | 29%
28 | CC(C)c1ccc(O)cc1Nc1ccnc2ccc(C(F)(F)F)cc12 [GW482059] | 8% | 5% | 0% | 0% | 0% | 0% | 0% | 18% | 0% | 17%
29 | Cn1cncc1-c1cc2c(Nc3ccc(OCc4ccccc4)cc3)ncnc2cn1 [GW281179] | 0% | 0% | 0% | 7% | 20% | 14% | 0% | 9% | 0% | 27%
30 | Fc1ccc(-c2nc3n(c2-c2ccncc2)CCS3)cc1 [GI98581] | 0% | 0% | 0% | 0% | 0% | 21% | 30% | 54% | 54% | 26%
31 | CC(=O)c1c(C)c2cnc(Nc3ccc(N4CCNCC4)cn3)nc2n(C2CCCC2)c1=O | 0% | 0% | 13% | 6% | 0% | 0% | 0% | 0% | 0% | 0%
32 | Cc1ccccc1-c1cc(-c2c[nH]nc2-c2ccccn2)ccn1 [GW680061] | 0% | 0% | 0% | 25% | 0% | 6% | 12% | 79% | 5% | 32%
33 | CNc1nc(-c2ccc3c(N)n[nH]c3c2)cc(N2C[C@@H](C(=O)Nc3ccccc3)CC[C@H]2C)n1 [GSK2298859] | 0% | 11% | 30% | 43% | 53% | 11% | 76% | 6% | 8% | 11%
34 | Cc1cnc(N)c(/C=C/c2cncc(C(=O)NCCc3ccc(Cl)cc3Cl)c2)c1.Cl [GSK190937] | 0% | 10% | 7% | 11% | 4% | 0% | 23% |  | 79% | 25%
